Compound activity as filed in PubChem.
Shown are actives, neighbours in structure and some others; about 15% of the full set was active somewhere.
HCMV inh: human cytomegalovirus inhibition; HFF cells, HCMV-luciferase reporter, 72 h; stronger effect = lower value; activity change, negative = inhibition, % at 57.5 µM; 4.5% of 410,000 active; in the data active = activity change below about -60%; inconclusive = no clear call, values can overlap the other calls; inactive = above about -39%; note: % is set by controls: 0 for no effect and ±100 for the full control effect
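Steps: HFFs plated, 16 h 37C; compounds added; HCMV-luciferase added to MOI 1 PFU/cell; 72 h 37C; OneGlo reagent, 5 min room temperature; luminescence read, normalized to controls.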
SARS PLpro yeast: SARS-CoV PLP inhibition in yeast | S. cerevisiae expressing SARS-CoV PLpro, growth rescue | Potency, µM (top dose mostly 32.9 µM), for inactives: at the top dose activity, positive = growth rescue, usual class: activators | 0.19% of 330,000 active; calls by dose curve; note: potency is the fitted concentration of half-maximal effect; 0% is about no effect; nearly all actives have a fitted effect of over 55% in size
Pf growth 48h: P. falciparum growth inhibition at 48 hours (one generation); P. falciparum luciferase growth in erythrocytes, 48 h; Potency, µM (doses to about 28.7 µM), for inactives: at the top dose activity change, negative = inhibition, hits mostly inhibitors; 5.9% of 310,000 active; AID 504832; note: potency is the fitted concentration of half-maximal effect; % is set by controls: 0 for no effect and ±100 for the full control effect
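Read-out is firefly luciferase luminescence from an integrated reporter in P. falciparum, so falling signal marks reduced parasite growth. Infected erythrocytes were at 2% hematocrit and 0.1% parasitemia (final) in Albumax-supplemented RPMI 1640.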
Pf growth 96h: inhibits malaria parasite growth, 96 h; P. falciparum luciferase reporter growth, 96 h; Potency, µM (top dose mostly 28.7 µM), for the others: top-dose activity change, negative = inhibition, actives largely listed as inhibitors; 6.9% of 320,000 active; AID 504834; note: potency is the fitted concentration of half-maximal effect; % is set by controls: 0 for no effect and ±100 for the full control effect
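Compounds incubated with erythrocytes infected by luciferase-expressing P. falciparum (2% hematocrit, 0.05% parasitemia final) for 96 hours, 37 C in 5% CO2. Growth inhibition scored as decreased luciferase luminescence.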
HCV inh: inhibitors of hepatitis C virus infection | Huh7.5.1 HCVcc-Cre infection, luciferase reporter, 44 h | Potency, µM (doses to about 41.8 µM), for inactives: at the highest dose activity change, negative = inhibition, hits mostly inhibitors | 3.4% of 340,000 active; note: potency is the fitted concentration of half-maximal effect; % is set by controls: 0 for no effect and ±100 for the full control effect
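Cells (1,000/well) were plated 4 h before compound, then infected with HCVcc-Cre virus (~0.5 moi). After 44 h further culture, infection was read as luciferase luminescence following a 15 min substrate incubation at room temperature.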
Sm TGR block: blocks Schistosoma mansoni thioredoxin glutathione reductase. 3% of 360,000 active. AID 485364. Potency, µM (highest dose often 114 µM), for the others: at the highest dose activity change, negative = inhibition, usual class: inhibitors. Q962Y6. purified TGR, DTNB reduction, TNB absorbance 405 nm; note: potency is the fitted concentration of half-maximal effect; % is set by controls: 0 for no effect and ±100 for the full control effect; nearly all actives have a fitted effect of over 60% in size
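TGR 20 nM + NADPH 100 uM (dispensed conc.), cpd preinc 15 min RT; start with NADPH (500 uM addition) then DTNB (15 mM addition). Kinetic TNB absorbance, 405 nm filter. Four-parameter Hill fit across titration.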
Numbers without * were called inactive; i = inactive; u = inconclusive; x = not tested or not shown; + = active, no number. Unless noted, calls come from the whole dose curve; as a rule, active = well fitted curve in the direction sought with a large enough effect; inconclusive = small, poorly fitted or top-dose-only effect, or another doubt; inactive = no such curve, though single readings can be large; an effect the other way counts as inactive or inconclusive.

SMILES | HCMV inh | SARS PLpro yeast | Pf growth 48h | Pf growth 96h | HCV inh | Sm TGR block
CCCOc1ccc(C(=O)NC(=S)N2CCN(c3cc4c(cc3F)c(=O)c(C(=O)O)cn4CC)CC2)cc1 | -20 | 2% | 15µM* | 7% | 20% | -7%
CC(=O)c1c(C)[nH]c(C(=O)Nc2ccc(S(=O)(=O)N(C)C)cc2)c1C | 29 | 0% | u | 13µM* | -19% | 4%
CCCCCCCCNC(=S)NCCN1CCCCC1 | -66* | 4% | 8.3µM* | 0% | u | -19%
Cn1c(=O)c(=O)n(C)c2cc(N3CCCCC3)c(NS(=O)(=O)c3ccc([N+](=O)[O-])cc3)cc21 | + | 3% | -13% | 10% | 2% | u
C=C(C)CSc1nc2sc3c(c2c(=O)n1-c1ccc(C)cc1)CCN(C)C3 | -36 | -1% | 1.3µM* | 0.93µM* | u | -32%
CCCc1nc(SCC(=O)N2CCc3ccccc32)c2c(=O)n(C)c(=O)n(C)c2n1 | x | 1% | 18% | -1% | 6% | 2%
Cc1cc(=O)[nH]c(N2CCCNCC2)n1 | x | 0% | 12µM* | -32% | 19% | -14%
COc1cc(CNc2cc(C)ccc2C)cc(OC)c1OC | -7 | -6% | 5.2µM* | u | -16% | 0%
CCOC(=O)C1=C(C)OC(N)=C(C#N)C1c1cccs1 (configuration not stated) | -12 | 1% | -12% | -8% | 4% | u
CCOC(=O)c1c(-c2ccc(C)o2)csc1NC(=S)NC(=O)c1cccs1 | u | -8% | u | u | u | -22%
Clc1ccc(-c2ccc(CNCCSc3nnnn3-c3ccccc3)o2)cc1 | 1 | x | x | x | x | 8%
COc1cc2cc3c(N)c(C(=O)Nc4sc(C)c(C)c4C#N)sc3nc2cc1OC | -1 | 1% | u | 12µM* | -6% | 27%
Cc1ccccc1Cn1cnc2c(cnn2C(C)(C)C)c1=O | 6 | -1% | 36% | 28% | u | 5%
CC(=O)N1CCN(C(=O)c2ccc3c(c2)S(=O)(=O)c2ccccc2C3=O)CC1 | x | 15% | -12% | 4% | 13% | 6%
O=C(CCCn1c(=O)oc2ccccc21)Nc1ccccc1 | -36 | 5% | -23% | -5% | 12% | -5%
O=C(N/N=C/c1cccc([N+](=O)[O-])c1)c1cc(-c2ccccc2)nc2ccccc12 | -7 | -5% | 0% | u | 9% | 2%
CCOc1ccc(CCNC(=O)CS(=O)(=O)Cc2nc(-c3ccc(OC)cc3)oc2C)cc1 | -21 | 7% | -17% | 87% | -13% | -25%
CCOc1ccccc1NC(=O)CSc1nnc(Cc2cccn2C)n1-c1ccc(F)cc1 | -13 | -9% | 5.9µM* | -26% | u | u
Cc1nn(CC(=O)N2CCN(C)CC2)c(=O)c2c1sc1ccccc12 | -28 | 23% | -3% | u | 4% | 6%
O=C(O)c1ccc(S(=O)(=O)/N=C2\C=C(Nc3ccccc3F)C(=O)c3ccccc32)cc1 | -98* | -33% | 2.6µM* | u | 10µM* | 45µM*
COc1ccc(C(CNC(=O)c2cccc(NS(=O)(=O)c3ccc(C)c(F)c3)c2)N(C)C)cc1 (configuration not stated) | 0 | -5% | u | 12µM* | u | -21%
Cc1ccc(S(=O)(=O)N2CCCC(c3nc4c(nnn4Cc4ccc5c(c4)OCCO5)c(=O)[nH]3)C2)cc1 (configuration not stated) | -38 | -3% | u | u | -4% | -2%
CCOC(=O)c1c(C2CC2)csc1NC(=O)COC(=O)CCS(=O)(=O)c1ccc(C)cc1 | -2 | -13% | 8% | 4% | 33% | 4%
O=C(C1=C[C@@H](c2ccccc2)C[C@@H](OCCCCO)O1)N1CCN(Cc2ccc3c(c2)OCO3)CC1 | 17 | 0% | u | u | -8% | -23%
CC1CCCCN1S(=O)(=O)c1ccc(C(=O)Nc2nnc(-c3ccccn3)o2)cc1 (configuration not stated) | -21 | -3% | 8% | 6% | -11% | 8%
SMILES | HCMV inh | SARS PLpro yeast | Pf growth 48h | Pf growth 96h | HCV inh | Sm TGR block
Cc1cc(C(=O)CSc2nncn2C)c(C)n1-c1ccccc1 | 33 | -2% | 120% | 176% | 8% | 5%
Cc1ccc(N(Cc2cc3ccc(C)cc3[nH]c2=O)C(=O)c2ccco2)c(C)c1 | -15 | 1% | u | u | u | 8.9µM*
COC(=O)c1cccc(NC(=O)NC(=O)c2ccc(Cl)cc2)c1 | 36 | -1% | 254% | i | -8% | 9%
Cc1ccc(S(=O)(=O)N(C)CC(=O)Nc2nc3ccccc3s2)cc1 | 40 | -15% | -9% | 6.6µM* | u | 2%
COC(=O)[C@H]1[C@H]2C[C@@H]3c4[nH]c5cc(OC)ccc5c4CCN3C[C@H]2C[C@@H](OC(=O)c2ccc(N)cc2)[C@@H]1OC | u | 1% | 12µM* | 13µM* | u | u
CCC(C(=O)NCCCN1CC(C)CC(C)C1)n1nc(C)c2sc3ccccc3c2c1=O (configuration not stated) | -73* | -1% | u | u | -13% | 3%
Oc1ccccc1CNc1nc2ccccc2n1CCN1CCCCC1 | -1 | 9% | 2.9µM* | -21% | -6% | 3%
COC(=O)c1cc(OC)nc2ccc(Br)cc12 | 8 | -1% | u | u | 11µM* | -3%
CCOCC(=O)Nc1c(C(=O)N2CCN(c3ncccn3)CC2)oc2ccccc12 | 0 | -1% | -12% | 17% | -12% | -11%
CC(C)c1ncc(C(O)c2ccccc2)n1C (configuration not stated) | 10 | 1% | 8% | 22% | 15% | -1%
O=C(Nc1ccc2c(c1)CCCN2C(=O)c1cccs1)c1cccc(C(F)(F)F)c1 | -70* | x | x | x | x | 1%
